Measured values as given in PubChem BioAssay (NCI).
The panel holds about 83,000 compounds, 20% with a hit somewhere; the sample as a whole holds those more often.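 In brief: 96-well plates, 48 h treatment, single concentration, percent growth endpoint.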 Calls of active or inactive are those of the source. How the source made its calls: active means growth percent below 10; inactive means the rest.

Experiments:
Test in all cases: NCI-60 one-dose screen, 48 h (100 = growth as untreated, 0 = no growth, -100 = all killed)
Settings in all cases: 10 µM unless noted
SR leukemia = tested on: SR leukemia
RPMI-8226 leukemia = tested on: RPMI-8226 leukemia
OVCAR-8 ovarian = tested on: OVCAR-8 ovarian
OVCAR-5 ovarian = tested on: OVCAR-5 ovarian
SK-OV-3 ovarian = tested on: SK-OV-3 ovarian
IGROV1 ovarian = tested on: IGROV1 ovarian
OVCAR-3 ovarian = tested on: OVCAR-3 ovarian
HS 578T breast = tested on: HS 578T breast
NCI/ADR-RES ovarian = tested on: NCI/ADR-RES ovarian
T-47D breast = tested on: T-47D breast
BT-549 breast = tested on: BT-549 breast
MDA-MB-435 melanoma = tested on: MDA-MB-435 melanoma
SW-620 colon = tested on: SW-620 colon
MCF7 breast = tested on: MCF7 breast
HCT-116 colon = tested on: HCT-116 colon
HCC-2998 colon = tested on: HCC-2998 colon
KM12 colon = tested on: KM12 colon
OVCAR-4 ovarian = tested on: OVCAR-4 ovarian

Measured: growth

COc1ccc2[nH]cc(-c3nc(-c4c[nH]c5ncccc45)cs3)c2c1
inactive: RPMI-8226 leukemia 40.9% | OVCAR-8 ovarian 44.8% | OVCAR-5 ovarian 81.5% | SK-OV-3 ovarian 41.4% | IGROV1 ovarian 30.7% | OVCAR-3 ovarian 50.6% | HS 578T breast 57.5% | NCI/ADR-RES ovarian 47% | T-47D breast 67.1% | BT-549 breast 36.8% | MDA-MB-435 melanoma 54% | SW-620 colon 19% | MCF7 breast 32.5% | HCT-116 colon 18.1% | HCC-2998 colon 70.4%
active: SR leukemia -7.54%

O=C(N/N=C\c1ccccc1O)C1CC1
inactive: SR leukemia 104% | RPMI-8226 leukemia 107% | OVCAR-8 ovarian 93.5% | OVCAR-5 ovarian 117% | SK-OV-3 ovarian 101% | IGROV1 ovarian 95% | OVCAR-3 ovarian 102% | HS 578T breast 115% | NCI/ADR-RES ovarian 92.8% | T-47D breast 86.8% | BT-549 breast 112% | MDA-MB-435 melanoma 112% | SW-620 colon 108% | MCF7 breast 102% | HCT-116 colon 107% | HCC-2998 colon 103% | KM12 colon 100%

CC1=CC(=O)N(c2cccc3c(N4C(=O)C=C(C)C4=O)cccc23)C1=O
inactive: RPMI-8226 leukemia 21.5% | OVCAR-8 ovarian 80.3% | OVCAR-5 ovarian 109% | SK-OV-3 ovarian 108% | IGROV1 ovarian 76.3% | HS 578T breast 110% | NCI/ADR-RES ovarian 78.3% | T-47D breast 30.1% | BT-549 breast 99.7% | MDA-MB-435 melanoma 80.6% | SW-620 colon 14.3% | MCF7 breast 57.7% | HCT-116 colon 17.8% | HCC-2998 colon 105% | KM12 colon 106%
active: SR leukemia -21.1% | OVCAR-3 ovarian -16.2%

C/C(=N\NC(=O)C(C)SC(C)C(=O)N/N=C(\C)c1cccnc1)c1cccnc1 (stereo unspecified)
inactive: SR leukemia 79.6% | RPMI-8226 leukemia 101% | OVCAR-8 ovarian 109% | OVCAR-5 ovarian 110% | SK-OV-3 ovarian 109% | IGROV1 ovarian 102% | OVCAR-3 ovarian 114% | HS 578T breast 101% | NCI/ADR-RES ovarian 108% | T-47D breast 104% | BT-549 breast 106% | MDA-MB-435 melanoma 106% | SW-620 colon 96.9% | MCF7 breast 95.7% | HCT-116 colon 110% | HCC-2998 colon 106% | KM12 colon 107%

COc1c(N)c2c(c([N+](=O)[O-])c1OC)C(=O)OC2
inactive: SR leukemia 91.2% | RPMI-8226 leukemia 99.9% | OVCAR-8 ovarian 98.1% | OVCAR-5 ovarian 115% | SK-OV-3 ovarian 105% | IGROV1 ovarian 105% | OVCAR-3 ovarian 105% | HS 578T breast 109% | NCI/ADR-RES ovarian 114% | T-47D breast 101% | MDA-MB-435 melanoma 106% | SW-620 colon 106% | MCF7 breast 100% | HCT-116 colon 102% | HCC-2998 colon 105% | KM12 colon 107%

Brc1cnc2[nH]cc(-c3nnc(-c4ccccc4)o3)c2c1
inactive: SR leukemia 68.5% | RPMI-8226 leukemia 85% | OVCAR-8 ovarian 84.7% | OVCAR-5 ovarian 96.5% | OVCAR-4 ovarian 71.3% | IGROV1 ovarian 41.2% | OVCAR-3 ovarian 70.2% | HS 578T breast 79.2% | NCI/ADR-RES ovarian 80% | T-47D breast 56.5% | BT-549 breast 82% | MDA-MB-435 melanoma 78% | SW-620 colon 86.4% | MCF7 breast 63.6% | HCT-116 colon 55.7% | HCC-2998 colon 104% | KM12 colon 68.9%

Brc1ccc2[nH]cc(-c3nc(-c4c[nH]c5ncccc45)cs3)c2c1
active: SR leukemia 9.23% | SW-620 colon 6.36%
inactive: RPMI-8226 leukemia 39.9% | OVCAR-8 ovarian 46.3% | OVCAR-5 ovarian 63.7% | SK-OV-3 ovarian 55% | IGROV1 ovarian 23.1% | OVCAR-3 ovarian 52.4% | HS 578T breast 71.8% | NCI/ADR-RES ovarian 32.7% | T-47D breast 59.8% | BT-549 breast 58.7% | MDA-MB-435 melanoma 40.6% | MCF7 breast 32.3% | HCT-116 colon 17.5% | HCC-2998 colon 60.2% | KM12 colon 21.3%

CC(=O)O[C@H]1CC[C@@]2(C)[C@@H](CC[C@@H]3[C@@H]2CC(=O)[C@@]2(C)[C@H]3C[C@@H](C3CCCC3=O)[C@@H]2C(C)=O)C1 (stereo partly specified)
inactive: SR leukemia 87.9% | RPMI-8226 leukemia 91.2% | OVCAR-8 ovarian 98.9% | OVCAR-5 ovarian 107% | SK-OV-3 ovarian 107% | IGROV1 ovarian 98.1% | OVCAR-3 ovarian 115% | HS 578T breast 108% | NCI/ADR-RES ovarian 104% | T-47D breast 91.1% | BT-549 breast 103% | MDA-MB-435 melanoma 118% | SW-620 colon 111% | MCF7 breast 98.2% | HCC-2998 colon 107% | KM12 colon 106%

Clc1ccc2[nH]cc(-c3nc(-c4c[nH]c5ncccc45)cs3)c2c1
inactive: RPMI-8226 leukemia 37.6% | OVCAR-8 ovarian 46.2% | OVCAR-5 ovarian 80.6% | SK-OV-3 ovarian 59.6% | IGROV1 ovarian 32.8% | OVCAR-3 ovarian 55.9% | HS 578T breast 75.7% | NCI/ADR-RES ovarian 38.7% | T-47D breast 47.8% | BT-549 breast 59.3% | MDA-MB-435 melanoma 49.4% | SW-620 colon 18.1% | MCF7 breast 35% | HCT-116 colon 23.7% | HCC-2998 colon 69.3%
active: SR leukemia 9.06%

Cn1c2c(c3ccc(Cl)cc31)-n1cccc1C2=O
inactive: SR leukemia 67.1% | RPMI-8226 leukemia 88.3% | OVCAR-8 ovarian 83.5% | OVCAR-5 ovarian 103% | SK-OV-3 ovarian 102% | IGROV1 ovarian 69.9% | OVCAR-3 ovarian 104% | HS 578T breast 104% | NCI/ADR-RES ovarian 99.7% | T-47D breast 95.2% | BT-549 breast 92.6% | MDA-MB-435 melanoma 112% | SW-620 colon 93.7% | MCF7 breast 74.2% | HCT-116 colon 76.9% | HCC-2998 colon 101% | KM12 colon 100%

Cn1cc(-c2nc(-c3cn(C)c4ncccc34)cs2)c2cc(F)ccc21
inactive: SR leukemia 22.4% | RPMI-8226 leukemia 38% | OVCAR-8 ovarian 54.6% | OVCAR-5 ovarian 56.3% | SK-OV-3 ovarian 57.4% | IGROV1 ovarian 44.2% | HS 578T breast 76.4% | NCI/ADR-RES ovarian 10.8% | T-47D breast 48.1% | BT-549 breast 49% | SW-620 colon 26.9% | MCF7 breast 20% | HCT-116 colon 18.6% | HCC-2998 colon 53% | KM12 colon 22.2%
active: OVCAR-3 ovarian 1.46% | MDA-MB-435 melanoma -15.1%

O=[N+]([O-])c1ccc(/C=N\Nc2ccccc2)cc1
inactive: SR leukemia 106% | RPMI-8226 leukemia 67.8% | OVCAR-8 ovarian 61.8% | OVCAR-5 ovarian 88% | SK-OV-3 ovarian 101% | IGROV1 ovarian 78% | OVCAR-3 ovarian 82.5% | HS 578T breast 63.1% | NCI/ADR-RES ovarian 60% | T-47D breast 72.2% | MDA-MB-435 melanoma 68.9% | SW-620 colon 79.9% | MCF7 breast 75.1% | HCT-116 colon 66.3% | HCC-2998 colon 96.6% | KM12 colon 36.1%

NC(N)=N/N=C/c1ccc(-c2ccc(-c3ccc(Cl)cn3)s2)cc1
active: SW-620 colon 2.46%
inactive: SR leukemia 11.6% | RPMI-8226 leukemia 38.4% | OVCAR-8 ovarian 99.3% | OVCAR-5 ovarian 107% | OVCAR-4 ovarian 99.3% | IGROV1 ovarian 91.1% | OVCAR-3 ovarian 85.9% | HS 578T breast 92.3% | NCI/ADR-RES ovarian 50.8% | T-47D breast 91.2% | BT-549 breast 98.8% | MCF7 breast 42.8% | HCT-116 colon 50.2% | HCC-2998 colon 98.4% | KM12 colon 14.8%

COC(=O)[C@@H]1[C@H]2C[C@H]3c4[nH]c5cc(OC)ccc5c4CCN3C[C@@H]2C[C@H](OC(=O)/C=C/c2ccnc(OC)c2)[C@H]1OC
inactive: SR leukemia 73.1% | RPMI-8226 leukemia 69.6% | OVCAR-8 ovarian 88.4% | OVCAR-5 ovarian 102% | SK-OV-3 ovarian 96% | IGROV1 ovarian 83.2% | OVCAR-3 ovarian 90.3% | HS 578T breast 90.9% | NCI/ADR-RES ovarian 81.6% | T-47D breast 67.1% | BT-549 breast 81.2% | MDA-MB-435 melanoma 97.5% | MCF7 breast 72.6% | HCT-116 colon 73.4% | HCC-2998 colon 105% | KM12 colon 98.8%

O=C(O)c1cccc2c1Cc1cc([N+](=O)[O-])ccc1-2
inactive: SR leukemia 89% | RPMI-8226 leukemia 100% | OVCAR-8 ovarian 108% | OVCAR-5 ovarian 106% | SK-OV-3 ovarian 107% | IGROV1 ovarian 92.3% | OVCAR-3 ovarian 115% | HS 578T breast 95% | NCI/ADR-RES ovarian 100% | T-47D breast 106% | MDA-MB-435 melanoma 108% | SW-620 colon 103% | MCF7 breast 102% | HCT-116 colon 97.5% | HCC-2998 colon 101% | KM12 colon 109%

Cn1cc(-c2csc(-c3c[nH]c4ccc(F)cc34)n2)c2cccnc21
active: OVCAR-3 ovarian -2.33% | NCI/ADR-RES ovarian 9.55% | MDA-MB-435 melanoma -28%
inactive: SR leukemia 27.2% | RPMI-8226 leukemia 52% | OVCAR-8 ovarian 47.6% | OVCAR-5 ovarian 78.4% | SK-OV-3 ovarian 64.6% | IGROV1 ovarian 41.6% | HS 578T breast 76.1% | T-47D breast 44.3% | BT-549 breast 57.4% | SW-620 colon 26.5% | HCT-116 colon 23.1% | HCC-2998 colon 71.7% | KM12 colon 20.6%

C(=C\c1c[nH]c2ccccc12)/c1ccc2ccccc2n1
inactive: SR leukemia 67.5% | RPMI-8226 leukemia 44.7% | OVCAR-8 ovarian 78.7% | OVCAR-5 ovarian 121% | SK-OV-3 ovarian 89.5% | IGROV1 ovarian 47.8% | OVCAR-3 ovarian 69.3% | HS 578T breast 107% | NCI/ADR-RES ovarian 72.1% | T-47D breast 68.4% | BT-549 breast 68.8% | MDA-MB-435 melanoma 93% | SW-620 colon 107% | MCF7 breast 63.7% | HCT-116 colon 65.9% | HCC-2998 colon 97.8% | KM12 colon 52.4%

Cn1cc(-c2csc(-c3cn(C(=O)OC(C)(C)C)c4ccc(Br)cc34)n2)c2cccnc21
inactive: SR leukemia 58% | RPMI-8226 leukemia 84.5% | OVCAR-8 ovarian 70.7% | OVCAR-5 ovarian 95.5% | SK-OV-3 ovarian 98.7% | IGROV1 ovarian 93.2% | OVCAR-3 ovarian 98.3% | HS 578T breast 94.7% | NCI/ADR-RES ovarian 82.5% | T-47D breast 74.3% | BT-549 breast 103% | MDA-MB-435 melanoma 102% | MCF7 breast 81.5% | HCT-116 colon 67.4% | HCC-2998 colon 101% | KM12 colon 101%
